Source: PubChem BioAssay
Activity calls are given as the source filed them.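 The calls were made as follows, unless noted: active = fluorescence slope after compound addition differing from the mean of all screened samples at 99.7% confidence, in either direction; inactive = the rest.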

How the values were obtained:
[1] = inhibitors of TNFa-induced NFkB p65 translocation, primary screen, imaging, HUVEC, MLSMR starter and 10KST1 sets (AID 438;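 active = inhibition above 20% together with a positive visual image hit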;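 also: compound added about 3h40 before a 20 min TNFalpha stimulation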;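 as to inhibition: signal is the nuclear over cytoplasmic p65 intensity ratio per well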); conditions: HUVEC TNFa-induced p65 nuclear translocation; cell count: measured here: nuclei count (cytotoxicity indicator), at 2.08 µM; inhibition: at 2 µM, stronger effect = higher value, 0% TNFa-plus-vehicle, 100% no-TNFa wells
[2] = reduction of polyQ htt aggregates in cells – imaging, exon1htt(103Q)mCFP cells, high-content imaging, primary screen (AID 483;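 active = visual image review flags a hit and inhibition of aggregation exceeds 20%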;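 also: compound exposure lasted 3 days before fixation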;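 as to nuclei count: percent of the per-plate median nuclei count of sample wells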); conditions: exon1htt(103Q)mCFP cell line, aggregate imaging, at 2 µM; inhibition of aggregation: stronger effect = higher value; nuclei count: measured here: cell count, toxicity
[3] = endothelial E-selectin expression blockers – imaging, HUVEC, immunofluorescence, MLSMR starter and 10KST1 sets, primary screen (AID 487;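 active = visually confirmed hit in the image check and inhibition above 20%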;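 as to inhibition: signal is fraction of cell area covered by stained E-selectin grains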;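 as to nuclei count: 100% = median nuclei count of all wells on the same plate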); conditions: HUVEC TNFalpha-induced E-selectin immunofluorescence imaging, at 2 µM; inhibition: stronger effect = higher value; nuclei count: measured here: cell number, toxicity
[4] = biological target: Voltage-gated potassium channel subunit beta-2 (Rattus norvegicus) (UniProt P62483); experiment: inhibitors of rat Kvbeta2 reductase activity – biochemical, NADPH fluorescence, primary screen (AID 622;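 active = fluorescence slope higher than the sample average by over 3 SD, cut at about -0.22 in these data, passing the limit was not always enough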;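 also: slope of raw intensity against log time taken from 70 to 1610 s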); conditions: recombinant KvBeta, 4-cyanobenzaldehyde reduction, at 10 µM, stronger effect = higher value
[5] = biological target: Voltage-gated potassium channel subunit beta-2 (Rattus norvegicus) (UniProt P62483); experiment: enhancers of rat Kvbeta2 NADPH turnover – biochemical, NADPH fluorescence, primary screen (AID 623;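 active = NADPH fluorescence slope more negative than the mean of all samples by about 3 SD, 99.7% confidence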;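 also: fluorescence intensity change per second fitted from 20 to 320 s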); conditions: Recombinant KvBeta, NADPH fluorescence decrease slope, 10 min; at 10 µM; stronger effect = lower value
[6] = biological target: Alpha-2C adrenergic receptor (Homo sapiens) (UniProt P18825); experiment: compounds altering alpha2C-coupled GIRK flux – cell-based, HEK293 alpha2C/GIRK1/2, thallium flux, primary screen (AID 624); conditions: thallium flux BTC fluorescence, at 10 µM, actives lie on both sides;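 also: slope of fluorescence ratio to pre-addition baseline per second over 15 to 24 s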
[7] = blockers of RIG-like receptor reporter activation – cell-based, Sendai virus stimulus, luciferase, 10K MLSCN set, TLR/RLR signaling modifier project, primary screen (AID 602276;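 active = inhibition at or above 50% at 10 µM; inactive = inhibition below 50%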;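 also: firefly luciferase from ISG56 promoter only with Renilla not read in this screen; 0% = Sendai virus plus DMSO and 100% = medium plus DMSO without virus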); conditions: HEK293 RL24 IRF3 luciferase reporter, at 10 µM, stronger effect = higher value
[8] = TLR3 IRF3 reporter activation blockers – cell-based, poly I:C stimulus, luciferase, 10K MLSCN set, primary screen (AID 602277;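 active = inhibition of the reporter signal at or above 50%; inactive = inhibition below 50%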); conditions: HEK293-TLR3 RL24 IRF3 luciferase reporter, at 10 µM, stronger effect = higher value

Voltage-gated potassium channel subunit beta-2 (Rattus norvegicus), sequence (P62483 whole entry, looked up): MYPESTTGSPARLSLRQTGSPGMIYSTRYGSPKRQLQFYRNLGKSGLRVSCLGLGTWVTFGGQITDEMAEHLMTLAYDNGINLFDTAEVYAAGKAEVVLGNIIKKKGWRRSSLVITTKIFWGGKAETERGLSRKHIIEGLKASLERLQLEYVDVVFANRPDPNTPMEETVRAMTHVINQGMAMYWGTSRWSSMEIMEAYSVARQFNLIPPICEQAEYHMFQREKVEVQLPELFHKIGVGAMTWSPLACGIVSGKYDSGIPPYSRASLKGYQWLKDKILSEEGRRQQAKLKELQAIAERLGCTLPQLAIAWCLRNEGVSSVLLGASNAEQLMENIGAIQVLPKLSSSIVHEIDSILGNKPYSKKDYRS
Alpha-2C adrenergic receptor (Homo sapiens), sequence (P18825 whole entry, looked up): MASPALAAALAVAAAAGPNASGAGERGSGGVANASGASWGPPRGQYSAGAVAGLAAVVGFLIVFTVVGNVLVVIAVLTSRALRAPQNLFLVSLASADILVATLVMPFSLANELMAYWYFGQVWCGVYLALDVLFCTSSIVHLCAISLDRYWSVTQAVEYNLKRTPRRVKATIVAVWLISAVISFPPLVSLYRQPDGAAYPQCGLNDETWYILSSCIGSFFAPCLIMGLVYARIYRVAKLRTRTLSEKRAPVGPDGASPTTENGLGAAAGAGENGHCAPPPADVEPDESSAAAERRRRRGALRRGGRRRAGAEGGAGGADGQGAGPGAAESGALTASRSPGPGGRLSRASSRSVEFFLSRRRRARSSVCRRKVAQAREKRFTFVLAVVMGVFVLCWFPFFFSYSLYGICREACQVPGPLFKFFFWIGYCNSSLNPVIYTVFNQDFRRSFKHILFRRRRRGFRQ

| Structure (SMILES) | cell count [1] | inhibition [1] | inhibition of aggregation [2] | nuclei count [2] [%] | inhibition [3] | nuclei count [3] [%] | fluorescence slope [4] | NADPH fluorescence slope [5] | slope [6] | inhibition [7] | inhibition [8] |
| --- | --- | --- | --- | --- | --- | --- | --- | --- | --- | --- | --- |
| CCCn1c(SCC(=O)Nc2ccccc2C(=O)OC)nc2c1c(=O)n(C)c(=O)n2C | 576 | -10.9% (inactive) | 20.6% (inactive) | 95.3 | -152% (inactive) | 84.8 | -0.395 (inactive) | -7.6e-05 (inactive) | 0.00511 (inactive) | 15.9% (inactive) | 13% (inactive) |
| CN(C)S(=O)(=O)Nc1ccc(Br)cc1F | 688 | -11.1% (inactive) | 9.4% (inactive) | 103 | -24.9% (inactive) | 100 | -0.439 (inactive) | -8.8e-06 (inactive) | 0.00541 (inactive) | 8.09% (inactive) | 15.9% (inactive) |
| Cc1nc2ccccc2c2oc(C(=O)N3CCC(N4CCCCC4)CC3)cc12 | 591 | -4.4% (inactive) | -14.4% (inactive) | 100 | -12.1% (inactive) | 119 | -0.602 (inactive) | -3.1e-05 (inactive) | 0.00619 (inactive) | -0.549% (inactive) | 24% (inactive) |
| Cn1c(-c2ccc(F)cc2)cnc1SCC(=O)Nc1ccccc1N1CCOCC1 | 458 | 1.4% (inactive) | 53.7% (active) | 63.3 | -76.1% (inactive) | 90.4 | -0.31 (inactive) | -2.7e-05 (inactive) | 0.00572 (inactive) | -29.2% (inactive) | -99% (inactive) |
| Cc1ccccc1NC(=O)C1CCCN(S(=O)(=O)c2cnc[nH]2)C1 (configuration not stated) | 726 | -11% (inactive) | 21.2% (inactive) | 109 | -26.7% (inactive) | 124 | -0.564 (inactive) | -2e-05 (inactive) | 0.0067 (inactive) | 10.6% (inactive) | 32.6% (inactive) |
| O=C(NC(=O)c1cccc(F)c1)OC[C@@H]1CCCN2CCCC[C@H]12 | 600 | -5.8% (inactive) | -12.4% (inactive) | 77.9 | -55.2% (inactive) | 113 | -0.491 (inactive) | 1.1e-05 (inactive) | 0.00714 (inactive) | 8.41% (inactive) | 28.6% (inactive) |
| CCOCCCNC(=O)C(c1ccc(C)cc1)N(Cc1ccc2c(c1)OCO2)C(=O)c1cnccn1 (configuration not stated) | 275 | 13.1% (inactive) | 16.3% (inactive) | 102 | -40.9% (inactive) | 107 | -0.471 (inactive) | 4.1e-05 (inactive) | 0.00515 (inactive) | 9.6% (inactive) | 17% (inactive) |
| CCN(CC)CCN1C(=O)C(O)=C(C(=O)c2cccs2)C1c1ccc(C)o1 (configuration not stated) | 343 | 12.4% (inactive) | -10.4% (inactive) | 91.9 | -153% (inactive) | 111 | -0.411 (inactive) | -3.6e-05 (inactive) | 0.00478 (inactive) | 2.4% (inactive) | -5.17% (inactive) |
| CCCC(=O)Nc1nnc(CC(=O)N2CCCC2)s1 | 845 | 4.5% (inactive) | 3.1% (inactive) | 106 | -55% (inactive) | 115 | -0.31 (inactive) | -5.4e-05 (inactive) | 0.006 (inactive) | 14.1% (inactive) | 21.6% (inactive) |
| O=C(Nc1ccccc1-c1ccccc1)NC1CCN(C(=O)N2CCOCC2)CC1 | 497 | 0% (inactive) | -19.4% (inactive) | 113 | 6.6% (inactive) | 96.7 | -0.5 (inactive) | -4.4e-05 (inactive) | 0.00404 (inactive) | 13.4% (inactive) | 18.7% (inactive) |
| Cc1ccc(N2CCN(c3ccc(C)cc3)C(CC(=O)O)C2=O)cc1 (configuration not stated) | 549 | -4.7% (inactive) | 3.3% (inactive) | 92.3 | 12.6% (inactive) | 108 | -0.499 (inactive) | 1.5e-05 (inactive) | 0.00583 (inactive) | 5.38% (inactive) | 4.47% (inactive) |
| CC1(CC(=O)O)C(=O)N=C2C=CC=CN21 (configuration not stated) | 489 | -10.7% (inactive) | 17.4% (inactive) | 77.5 | 12.8% (inactive) | 97.8 | -0.318 (inactive) | 2.3e-05 (inactive) | 0.0089 (inactive) | 19.8% (inactive) | 22.1% (inactive) |
